The full list was thinned out, with hits kept by preference.
Algae TAG accum: inducers of TAG accumulation in Chlamydomonas, primary screen, qHTS, Chlamydomonas reinhardtii; 0.84% of 44,000 active; Nile Red fluorescence, 72 h; calls only at 10 µM (by protocol); AID 1159537, 2015; call rule not given here;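 also: hits raise Nile Red signal meaning more stored TAG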
Each line names hits and unclear results; the compound was inactive in the other large screens.

Cc1ccc(OCCCCN2CCCC2)c([N+](=O)[O-])c1	none
O=C(Nc1cccnc1)c1ccc(-c2ccc(Cl)cc2)o1	none
CC(C)NC(=O)c1ccccc1NC(=O)c1ccc(Cl)cc1	Algae TAG accum active
CCOC(=O)N1CCN(CC(O)COCCC23CC4CC(CC(C4)C2)C3)CC1 (centres undefined)	none
COc1ccc(CN2CCN(C/C=C/c3ccccc3)CC2)c(O)c1	none
COc1ccc(CNC2CCSC2)cc1 (centres undefined)	Algae TAG accum active
C=C(C)Cn1c(SCC(=O)c2ccc(OC)cc2)nnc1-c1ccco1	none
CC(=O)n1c(=O)n(C)c2ccc([N+](=O)[O-])cc21	none
O=[N+]([O-])c1ccc(CN2CCOCC2)cc1	none
CC(=O)Nc1ccc(S(=O)(=O)Nc2ccc(S(=O)(=O)NC(C)(C)C)cc2)cc1	none
COc1ccc(CN2CCN(C)CC2)cc1OCc1ccccc1	none
O=C(CN1CCCCC1)Nc1ncc(Cc2ccc(Br)cc2)s1	Algae TAG accum active
Cc1ccc(OCC(=O)Nc2ccccc2Cl)c(Br)c1	none
COc1ccc(C(=O)Nc2sc3c(c2C(N)=O)CCC(C)C3)c(OC)c1 (centres undefined)	Algae TAG accum active
Cc1ccc(OCC(=O)Nc2cccc([N+](=O)[O-])c2C)c(Br)c1	none
N#CCCN1CCN(c2ccc([N+](=O)[O-])cc2F)CC1	none
O=C1CC(N2CCN(C/C=C/c3ccccc3)CC2)C(=O)N1c1ccc(Br)cc1 (centres undefined)	none
C(=C\c1ccccc1)/CN1CCN(C2CCc3ccccc3C2)CC1 (centres undefined)	Algae TAG accum active
CC(Oc1ccccc1)C(=O)Nc1ccccc1C(N)=O (centres undefined)	none
O=C(O)c1ccc(NC(=O)c2ccc([N+](=O)[O-])cc2)cc1	none
C(#CC12CC3CC(CC(C3)C1)C2)CN1CCOCC1	Algae TAG accum active
CCOc1cccc(OCCCNC(C)C)c1	none
COc1cc2c(cc1OC)CN(Cc1ccc(F)cc1)CC2	Algae TAG accum active
COc1ccccc1N1CCN(C2CCN(CCCc3ccccc3)CC2)CC1	none
O=C(Nc1ccccc1Cl)c1cccc(Cl)c1Cl	none
Cc1ccc(S(=O)(=O)Nc2ccc(C(=O)CC(=O)Nc3ccccc3)cc2)cc1	none
COc1ccc(C2C(=C(O)c3cc(C)ccc3C)C(=O)C(=O)N2CCN(C)C)cc1 (centres undefined)	none
OCCNc1ccccn1	none
CCC(C)c1ccccc1OCCCCN1CCCC1 (centres undefined)	Algae TAG accum active
CCOc1ccccc1N1CCN(C(=O)C2CCN(CC3CCCCC3)CC2)CC1	none
Cc1cccc(NC(=O)COc2ccc(Br)cc2)c1C	none
O=C(c1ccc(F)cc1)n1nnc2ccccc21	none
COc1ccc(NC(=O)CCC2CCCCC2)c([N+](=O)[O-])c1	Algae TAG accum active
Cc1ccc(Cl)cc1NC(=O)C1C2C=CC(O2)C1C(=O)O (centres undefined)	none
CCC(Oc1ccccc1)C(=O)Nc1sc(C)c(C)c1C#N (centres undefined)	none
Cc1ccc(NC(=O)c2cc(Cl)sc2Cl)cc1Cl	none
OC(COc1ccc(OCC(O)CN2CCCC2)cc1)CN1CCCC1 (centres undefined)	none
C(#CC1CC1)CN1CCOCC1	none
C=CCc1cc(C)ccc1OCCCCN1CCN(C)CC1	none
Cc1ccc(S(=O)(=O)NCCCN2CCOCC2)cc1	none
CC(C)(C)c1ccc(C(=O)N2CCCCCC2)cc1	none
O=[N+]([O-])c1ccc(CN2CCN(Cc3cc(Br)ccc3O)CC2)cc1	Algae TAG accum active
Brc1ccc2ncnc(N3CCOCC3)c2c1	none
Cc1cc(C)n(C(=O)C(c2ccccc2)c2ccccc2)n1	none
O=c1cc(-c2ccccc2)nc(SCCOc2ccccc2)[nH]1	none
O=C(Nc1ccccc1)c1cc(S(=O)(=O)N2CCCCC2)ccc1Cl	none
O=S(=O)(c1ccc(Cl)c(Cl)c1Cl)N1CCN(c2ccc(F)cc2)CC1	Algae TAG accum active
Cc1ccc(NC(=O)C2CC=CCC2C(=O)O)c(Br)c1 (centres undefined)	none
CCc1ccc(-c2csc(/C(C#N)=C/Nc3ccc(OC)cc3)n2)cc1	none
CN1CCC(N(C)Cc2cc(F)ccc2F)CC1	none
CS(=O)(=O)N(Cc1ccccc1Cl)c1ccc(C(=O)Nc2cccnc2)cc1	none
CCc1cccc(CC)c1NC(=O)CSc1nnc(-c2ccc(N)cc2)n1C	none
Cc1ccc(OCCCCN2CCOCC2)c(Br)c1	none
O=C(c1cccc([N+](=O)[O-])c1)N1CCN(S(=O)(=O)c2ccc(Cl)cc2)CC1	none
Cc1cccc(C)c1NC(=O)CSc1nnc2cc(C)c3ccccc3n12	none
O=c1c2cc3c(=O)n(CCO)c(=O)c3cc2c(=O)n1CCO	none
Cc1ccc(S(=O)(=O)N(c2ccccc2F)C(F)F)cc1	none
CC(NC(=O)c1ccccc1[N+](=O)[O-])C1CC2CCC1C2 (centres undefined)	none
CCC(=O)c1cc(F)c(N2CCN(C(=O)c3cccs3)CC2)cc1C	none
COc1ccc(NC(=O)C(Cl)Cl)cc1Cl	none
CC1(C)CC(NC(=O)CNc2ccccc2)CC(C)(C)N1	none
COc1ccc(C(=O)c2ccc(N3CCOCC3)c([N+](=O)[O-])c2)cc1	none
CN1CCN(C2C3CC4CC(C3)CC2C4)CC1 (centres undefined)	Algae TAG accum active
CCCC(=O)Nc1cc(OC)c(Cl)cc1OC	none

Screening data: PubChem, DiRusso Lab, Biochemistry Department, University of Nebraska
